The text below walks through data of PMC6212790, “How bacterial xenogeneic silencer rok distinguishes foreign from self DNA in its resident genome”.

Whole data set: some 33,000 sequences, median “e-score” near -0.038, cut for the highest 2% near 0.33. The sample as a whole holds a higher share of the highest values than the screen did.

The assay concerns the target T1, GST-Rok-C97-191 (Bacillus subtilis subsp. subtilis str. …, UniProt O34857 97-191).
T1 sequence: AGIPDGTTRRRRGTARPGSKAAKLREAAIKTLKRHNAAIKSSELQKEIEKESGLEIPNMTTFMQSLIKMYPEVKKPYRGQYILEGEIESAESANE
The experiment in a line: protein binding microarray; Rok is a gene silencer of Bacillus subtilis; high values mean tight binding. The settings on record: protein: recombinant; tags: GST (pTH5325, pDEST15-Magic modified); dsDNA, one strand shown. In outline:
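Every oligonucleotide joins a 25-mer constant primer to a 35-mer variable part drawn from a de Bruijn sequence of order 10, so each non-palindromic 8-mer appears at least 32 times and each palindromic 8-mer 16 times. The preference for every 8-mer is reported as a unitless, rank-based enrichment score (E-score). This score spans 0.5 for the most favored 8-mer to −0.5 for the most disfavored.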
On to CGTTTGTA, for which the binding signal turned out to be 0.113 E-score.
Next, AACTACAC: 0.33 E-score; GCGATGCC: -0.131 E-score; TCATCTAA: -0.0045 E-score.
Next, ATGTCCAC: -0.0386 E-score.
In the case of AGTAACTG it was 0.124 E-score.
Turning to AAACTACT, the binding signal is 0.464 E-score.
Next, AGCTCGGG: -0.116 E-score.
Next, GCTAGGCA: -0.0675 E-score; ACAATTTG: 0.104 E-score; AAGCGAGT: -0.052 E-score.
Next, ACGAACTA: 0.311 E-score; CTAAGTAA: 0.266 E-score.
Take CTACTAGC: the binding signal came out at 0.256 E-score.
Next, ATGGGGCC: -0.169 E-score; AATAACCG: 0.184 E-score; AATAGTAT: 0.332 E-score.
In the case of AGTACTAA it was 0.277 E-score; in that of ATCTTAGG, -0.016 E-score; in that of AAATTACA, 0.325 E-score.
Next, GGAGTTGA: -0.137 E-score.
On to CGACGACC, for which the binding signal amounted to -0.148 E-score.
Next, AAACTCTT: 0.063 E-score; ACTGACCA: -0.00734 E-score.
In the case of TAAATGCA it was 0.289 E-score; in that of AGCATAAG, -0.133 E-score.
In the case of ACCTCCCG it was -0.064 E-score; in that of CGTAACAG, 0.131 E-score.
GTGAGATA: the binding signal was found to be 0.0844 E-score.
In the case of CAGTTGAC, the binding signal was 0.0118 E-score.
In the case of GTACGCCA, the binding signal was determined as -0.0805 E-score.
For the sequence CACAGAGG, the binding signal stood at -0.0801 E-score.
Next, GATGTAAA: 0.164 E-score; ATAAATAT: 0.369 E-score; GAAAAACA: 0.0708 E-score.
In the case of AAAATATA it was 0.399 E-score; in that of ATATAGTC, 0.225 E-score.
Next, ACTAAATA: 0.354 E-score; GAATGCAA: -0.0262 E-score.
With AGCTAGTC, the binding signal stood at 0.104 E-score.
In the case of CTGGTAGA it was 0.324 E-score; in that of CAGACGCA, -0.191 E-score.
As to CTATATGA, the binding signal is 0.0756 E-score.
Next, CGTAGTAA: 0.205 E-score; TCTAGTAA: 0.265 E-score; CCAGGTAG: 0.0315 E-score.
Next, TAATGGTA: 0.325 E-score; AAACTTCA: 0.0505 E-score.
In the case of AAGGATGA it was -0.0751 E-score; in that of GATTTGTA, 0.176 E-score; in that of GTTCAACA, 0.0437 E-score.
As to ATGTAGTA, the binding signal turned out to be 0.407 E-score.
In the case of GCGATGAA it was -0.0177 E-score; in that of CTTAACTA, 0.273 E-score.
In the case of CAAATCTG it was -0.15 E-score.
CGTAAATA: the binding signal was 0.254 E-score.
Next, AGTAATTG: 0.31 E-score.
On to ATAGTTTC, for which the binding signal worked out at 0.292 E-score.
Next, AAATCTAC: 0.441 E-score; CTTCTACA: 0.273 E-score.
Next, AACCCCTA: -0.0905 E-score; AATAGCTG: 0.186 E-score.
In the case of AATCTAGA it was 0.331 E-score; in that of CACTAGAA, 0.304 E-score; in that of GCCTTCGC, -0.0744 E-score.
Turning to ACTTTTGA, the binding signal came out at 0.0573 E-score.
Next, TACTACTA: 0.44 E-score.
Next, ATCTATTA: 0.353 E-score; AAATTATG: 0.224 E-score.
Next, CAATCTAC: 0.395 E-score; ACCGCCGA: -0.0492 E-score; TAAGTGCA: 0.0583 E-score.
With GAAGCGTC, the binding signal stood at -0.188 E-score.
In the case of TCTAATAA it was 0.105 E-score; in that of AAGCTACC, 0.362 E-score.
Consider TGTATTAA, for which the binding signal is 0.294 E-score.
In the case of AATAAAAA it was 0.295 E-score.
For GTTTTCAA, the binding signal was -0.105 E-score.
CGACTATA: the binding signal was determined as 0.122 E-score.
In the case of AGTAATAA it was 0.238 E-score; in that of AATGTACT, 0.296 E-score.
On to TAAGTACA, for which the binding signal came to 0.35 E-score.
On to ATTTCTCA, for which the binding signal came to 0.126 E-score.
As to AATCTATG, the binding signal was 0.135 E-score.
Consider CCGTCGAA, for which the binding signal was found to be 0.0267 E-score.
In the case of TCGACTAA it was 0.0796 E-score; in that of AATGTAGA, 0.359 E-score.
Turning to AGAGGTTG, the binding signal amounted to -0.0137 E-score.
In the case of ATGTAAAA it was 0.351 E-score.
For the sequence TACCCATA, the binding signal is 0.234 E-score.
As for TATTAATA, the binding signal is 0.352 E-score.
Next, AATGTAAA: 0.329 E-score; CACTACTC: -0.0277 E-score; TTGCCAAA: 0.142 E-score.
Next, CTAAAATA: 0.295 E-score; GGCGGCGA: -0.142 E-score; AAAATAGA: 0.271 E-score.
Next, CTTATATA: 0.321 E-score; ACGGCCAG: -0.104 E-score; CATTGGTA: 0.279 E-score.
For the sequence CAAACTAC, the binding signal worked out at 0.446 E-score.
In the case of AAGTAAAT it was 0.359 E-score; in that of TAGTCAAA, 0.158 E-score.
Regarding ATCTACTA, the binding signal amounted to 0.456 E-score.
Regarding ACTTAAAG, the binding signal came out at -0.106 E-score.
In the case of ACATTGCA, the binding signal worked out at 0.0494 E-score.
In the case of GGACTATA it was 0.0884 E-score; in that of AAGTGGCC, -0.135 E-score; in that of CGCCTACG, -0.0439 E-score.
As for AAATAGCG, the binding signal stood at 0.13 E-score.
In the case of CACTACTG it was 0.0489 E-score; in that of GAAATGGC, -0.16 E-score.
Take AGTACTAT: the binding signal was determined as 0.367 E-score.
Next, ATTATACC: 0.228 E-score; TACTAGCA: 0.256 E-score; CTAATAAG: 0.127 E-score.
In the case of ATAAGAAT, the binding signal is 0.215 E-score.
In the case of AGGTAGTG it was -0.0194 E-score; in that of CCGACTAG, 0.0252 E-score.
Next, ACTACATG: 0.307 E-score; ACTTAAGA: -0.12 E-score.
In the case of TCCACTCA it was -0.127 E-score; in that of AGATATTA, 0.356 E-score.
On to GGATAGAA, for which the binding signal is 0.195 E-score.
In the case of CCTATATA it was 0.283 E-score.
As to ATGCGCGG, the binding signal is -0.168 E-score.
In the case of ACTGAAGT it was 0.155 E-score; in that of CCGTTGGA, -0.177 E-score.
In the case of ATAGATTG it was 0.304 E-score; in that of CTATTACA, 0.35 E-score; in that of ACATATAA, 0.26 E-score.
Next, TATAACGA: 0.336 E-score.
ACTACCCG: the binding signal is 0.0272 E-score.
In the case of GATAACGA it was 0.0698 E-score; in that of AGTATCGA, 0.174 E-score.
Next, ATCTTCAT: 0.204 E-score; ATAATATC: 0.209 E-score; AAAATTTA: 0.282 E-score.
In the case of CAAAAGGG it was -0.177 E-score; in that of AAAAGGGC, -0.186 E-score.
As to GAATCTAA, the binding signal came to 0.188 E-score.
In the case of ATAGAATA it was 0.354 E-score; in that of AAGTAGGA, 0.0873 E-score.
Next, CATAAAGC: -0.119 E-score; ATTCGACC: -0.138 E-score; CGGTGCAG: -0.0983 E-score.
In the case of ACTACCCA it was 0.332 E-score.
With ATTATGAG, the binding signal stood at -0.00845 E-score.
With CTAGTAGA, the binding signal worked out at 0.382 E-score.
Consider ACATATTG, for which the binding signal is 0.232 E-score.
For AAAGGGTT, the binding signal stood at -0.0515 E-score.
Next, CAAATACC: 0.114 E-score; TAATTATA: 0.386 E-score.
Next, CGTATCAA: 0.0404 E-score.
Next, AATATAAG: 0.26 E-score; GCGACCCA: 0.134 E-score.
For the sequence CTCTATGC, the binding signal was -0.0298 E-score.
In the case of AGGACCGG it was -0.171 E-score; in that of GAAATCTC, 0.209 E-score; in that of CGAGTAGC, -0.0476 E-score.
For CTTATTCC, the binding signal is 0.00112 E-score.
Turning to CTATAGTA, the binding signal came out at 0.371 E-score.
Next, AGTAGTGC: 0.12 E-score; AGTTGCCA: 0.0801 E-score; ACCTATGC: -0.0256 E-score.
Next, GGTAGAAA: 0.465 E-score; AGCTACAA: 0.209 E-score; ACATTACT: 0.263 E-score.
Next, CGACATGC: -0.104 E-score; GCTGATTA: 0.0269 E-score.
Turning to ATGGAAAG, the binding signal was -0.0465 E-score.
Next, ACTGAAGG: -0.0541 E-score.
